“And” between values parts separate entries of the source, which are not always exact repeats. Identical values can stand only once. For some of these results: Measured potencies and affinities stand elsewhere. A structure can be active in one record and inactive in another. The source made the active and inactive calls. Rule as the data show it, unless noted: active = parasite load remaining mostly below about 12% (no sharp cut-off); inactive = mostly above about 10%.
Tests used:
[1] = blockers of polyQ-driven CASP3 activation – cell-based (AID 1583); settings: polyglutamine-induced caspase-3 activation, cell assay; stronger effect = higher value;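 tested at 10 µM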
[2] = yeast 75Q aggregation reduction – 75Q-TubU reporter (AID 1593); settings: Yeast 75Q polyglutamine aggregation reporter
[3] = restoration of touch response, mutant HTT neurons – whole organism, C. elegans mechanosensory neurons, N-terminal huntingtin (AID 1599); settings: C. elegans polyQ-huntingtin mechanosensory neurons, stronger effect = higher value
[4] = blockers of cytochrome c efflux from mitochondria – biochemical, purified mitochondria (AID 1603); settings: stronger effect = lower value;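 also: mouse liver mitochondria challenged with calcium chloride; signal normalized to the plate average as 100%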
[5] = polyglutamine aggregate formation blockers (AID 1604); settings: polyglutamine-induced protein aggregation inhibition assay; stronger effect = higher value; tested at 2.5 µM
[6] = glutamate transport activators, MN-1 cells, MN-1 cell line (AID 1612); settings: MN-1 motor neuron cells, stronger effect = higher value;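 also: tested at 1 µM final; 0% = mean of DMSO vehicle wells on each plate; positive means more glutamate uptake than control and negative means less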
[7] = GFP-Q80 aggregate reduction, neuronal-like cells, cell-based, NGF-treated PC12, GFPQ80 (AID 1614); settings: PC12 NGF-treated GFP-polyQ80 inclusion reduction;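 also: lower means fewer inclusions and 0 means no inclusions at all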
[8] = 75Q-TubH aggregate inhibition, S. cerevisiae, yeast (AID 1616); settings: S. cerevisiae 75Q-TubH polyglutamine aggregation suppression; stronger effect = higher value
[9] = P. berghei load reduction in hepatocytes – cell-based, HepG2, luciferase luminescence, HepG2 viability, primary screen (AID 624349);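 also: 100% = mean of DMSO negative control wells on the same plate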; settings: P. berghei liver stage in HepG2, luciferase luminescence, concentration not given here; parasite load remaining: stronger effect = lower value; viability: measured here: HepG2 viability without parasites
[10] = EMT-state selective cytotoxicity in co-culture – imaging, PC-3E GFP, TEM4-18 mCherry, primary screen (AID 1345086;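 active = compounds killing one labelled cell type while sparing the other, by normalised counts and ratio limits, not self-fluorescent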;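 as to all read-outs here: cells exposed to compound for 72 h before imaging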;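 as to red/green cell ratio (normalised): normalised mesenchymal count divided by normalised epithelial count so high means epithelial killing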); settings: PC-3E GFP / TEM4-18 mCherry co-culture, imaging cell counts, at 1 µM; for red/green cell ratio (normalised): actives lie on both sides, counts scaled to control wells, 1 = unselective
[11] = viability loss with induced miR-34 in A549 – imaging, A549 dox-inducible miR-34, nuclei and caspase counts, primary screen (AID 1347080;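 active = compounds whose cell count with miR-34 switched on is under 0.7 times the count with it off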); settings: A549 miR-34 inducible, Hoechst nuclei count, 48 h
[12] = measured here: epithelial PC-3E GFP cell survival
[13] = measured here: mesenchymal TEM4-18 mCherry cell survival
[14] = stronger effect = lower value, cell number ratio, induced over uninduced
[15] = measured here: relative caspase fold change +Dox/-Dox
[16] = measured here: total cells with miR-34 induction, stronger effect = lower value
[17] = measured here: total cells without miR-34 induction

Row | Compound | inhibition [1] | score [2] | rescue above control [3] | cytochrome c release ratio [4] | inhibition of aggregation [5] | glutamate uptake change [6] | inclusion score [7] | aggregation suppression score [8] | parasite load remaining [9] | viability [9] | red/green cell ratio (normalised) [10] | normalised cell number [10, 12] | normalised cell number [10, 13] | fold change [11, 14] | fold change [11, 15] | cell count [11, 16] | cell count [11, 17]
1 | NC[C@@H]1O[C@H](O[C@@H]2[C@@H](CO)OC(O[C@@H]3[C@@H](O)[C@H](N)C[C@H](N)[C@H]3OC3O[C@H](CN)[C@@H](O)[C@H](O)[C@H]3N)[C@@H]2O)[C@H](N)[C@@H](O)[C@@H]1O (some centres undefined) | -14.5% | 0.97 | 4.93 | 0.82 | 43.7% | -6.09% | 2 | 1.49 | 59.3% (inactive) | 91.2% | 0.97 (inactive) | 1.02 | 0.98 | 0.934 (inactive) | 0.542 | 12000 | 12900
2 | C[C@@H]1CC2C3CCC4=CC(=O)C=C[C@]4(C)[C@@]3(F)[C@@H](O)C[C@]2(C)[C@@]1(O)C(=O)COP(=O)(O)O (some centres undefined) | -13.7% | 2.71 | -9.5 | 0.74 | 70.1% | 6.45% | 2.5 | 1.87 | 113% (inactive) and 77.9% (inactive) | 75.1% and 87% | 1.5 (inactive) | 1.11 | 1.67 | 0.847 (inactive) | 1.88 | 7240 | 8540
3 | CN[C@@H]1C(OC2[C@H](O[C@H]3[C@H](O)[C@@H](O)[C@H](N=C(N)N)[C@@H](O)[C@@H]3N=C(N)N)OC(C)[C@]2(O)CO)OC(CO)C(O)C1O (some centres undefined) | -7.45% | 1.24 | 1.04 | 0.93 | 82.2% | -1.61% | 2 | 1.17 | 87.5% (inactive) and 63.1% (inactive) | 69.8% and 93.3% | 1.34 (inactive) | 1.05 | 1.41 | 0.819 (inactive) | 1.34 | 10800 | 13200
4 | CN(C)CCCO[C@H]1[C@@H](C(O)CO)OC2OC(C)(C)O[C@@H]21 (some centres undefined) | 13.5% | 1.28 | -9.95 | 1.02 | 85.9% | -4% | 2 | 1.2 | 121% (inactive) and 48% (inactive) | 87.2% and 101% | 0.97 (inactive) | 0.98 | 0.95 | 0.948 (inactive) | 2.91 | 12000 | 12700
5 | C[C@@H]1CC2C3C[C@H](F)C4=CC(=O)C=C[C@]4(C)[C@@]3(F)[C@@H](O)C[C@]2(C)[C@@]1(O)C(=O)CO (some centres undefined) | 14.1% | 1.53 | 11.3 | 1.19 | 57.7% | 16.9% | 2 | 0.927 | 21.3% (inactive) | 92.2% | 1.15 (inactive) | 1.15 | 1.33 | 0.92 (inactive) | 1.86 | 7830 | 8520
6 | CC(=O)OCC(=O)[C@@]1(O)[C@H](OC(C)=O)CC2C3CCC4=CC(=O)C=C[C@]4(C)[C@@]3(F)[C@@H](O)C[C@@]21C (some centres undefined) | -24% | 1.15 | 19.5 | 1.31 | 89.7% | 9.09% | 2.5 | 0.805 | 160% (inactive) and 64.8% (inactive) | 67.1% and 85.5% | 1.19 (inactive) | 0.98 | 1.17 | 0.86 (inactive) | 3.23 | 7630 | 8870
7 | CC(=O)[C@H]1CCC2C3C[C@H](C)C4=CC(=O)CC[C@]4(C)C3[C@@H](O)C[C@@]21C (some centres undefined) | -9.54% | 0.84 | 5.72 | 0.58 | 53.9% | 24.3% |  | 0.683 | 75.8% (inactive) and 64.6% (inactive) | 70.5% and 91.2% | 1.01 (inactive) | 1.12 | 1.13 | 0.946 (inactive) | 2.37 | 8730 | 9220
8 | O=C(O)CCCCC1SCC2NC(=O)NC21 (centres undefined) | 27.9% | 1.08 | 4.79 | 0.89 | 0% | -4.28% | 2 | 1.3 | 40.6% (inactive) and 36.1% (inactive) | 78% and 88.2% | 1.21 (inactive) | 1.02 | 1.23 | 0.892 (inactive) | 3.76 | 12200 | 13700
9 | CNC[C@@H](O)c1ccc(O)c(O)c1 | 15.5% | 1.46 | -0.75 | 0.7 | 86.2% | -6.16% | 1 | 1.31 | 51.9% (inactive) and 119% (inactive) | 72.9% and 92% | 1.49 (inactive) | 1.01 | 1.5 | 0.901 (inactive) | 3.62 | 11500 | 12800
10 | CC[C@H]1CN2CCc3cc(OC)c(OC)cc3C2C[C@@H]1CC1NCCc2cc(OC)c(OC)cc21 (some centres undefined) | 43.8% | 1.69 | -0.41 | 1.03 | 67.5% | -39.3% |  | 1.03 | -0.06% (active) and -0.06% (inactive) | 69.1% and 43.7% | 0.69 (inactive) | 0.22 | 0.15 | 1.07 (inactive) | 1.51 | 2470 | 2320
11 | C#C[C@]1(OC(C)=O)CCC2C3CCC4=CC(=O)CC[C@@H]4C3CC[C@@]21C (some centres undefined) | 17.5% | 0.07 | 0.31 | 1.09 | 7.32% | 12.7% |  | 0.237 | 88.9% (inactive) and 45.6% (inactive) | 69.5% and 94.9% | 1.18 (inactive) | 1 | 1.17 | 0.881 (inactive) | 2.11 | 10900 | 12400
